Measurements taken from PubChem BioAssay AID504375 (National Center for Advancing Translational Sciences (NCATS), 2011).
Among all 1,600 compounds or so, about 25 (2%) were called active. About 7% were inconclusive and are not listed. Calls follow the shape of the dose curve; as a rule, active = well fitted inhibition curve with a large enough effect; inconclusive = small, poorly fitted or top-dose-only effect, or effect the other way; inactive = no such curve, though single readings can be large or run the other way. What follows is part of a selection rich in actives, with near analogues and random picks from the rest. A call without a number means that no potency is given here.

Biological target: Runt-related transcription factor 1 (Homo sapiens) + Core-binding factor subunit beta (Homo sapiens) (UniProt Q01196+Q13951)
Sequence (Q01196 whole entry, looked up): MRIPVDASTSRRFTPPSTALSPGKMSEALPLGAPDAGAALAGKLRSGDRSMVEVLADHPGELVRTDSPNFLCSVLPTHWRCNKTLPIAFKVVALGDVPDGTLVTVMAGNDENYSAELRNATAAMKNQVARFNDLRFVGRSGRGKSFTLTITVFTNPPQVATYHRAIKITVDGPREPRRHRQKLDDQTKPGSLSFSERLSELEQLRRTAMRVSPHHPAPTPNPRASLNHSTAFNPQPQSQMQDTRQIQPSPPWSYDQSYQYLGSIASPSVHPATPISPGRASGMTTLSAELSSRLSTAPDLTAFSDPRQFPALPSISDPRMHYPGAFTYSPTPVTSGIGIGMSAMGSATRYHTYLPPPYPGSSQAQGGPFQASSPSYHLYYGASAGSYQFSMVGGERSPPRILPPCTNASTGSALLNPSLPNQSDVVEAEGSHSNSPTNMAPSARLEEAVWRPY
Sequence (Q13951 whole entry, looked up): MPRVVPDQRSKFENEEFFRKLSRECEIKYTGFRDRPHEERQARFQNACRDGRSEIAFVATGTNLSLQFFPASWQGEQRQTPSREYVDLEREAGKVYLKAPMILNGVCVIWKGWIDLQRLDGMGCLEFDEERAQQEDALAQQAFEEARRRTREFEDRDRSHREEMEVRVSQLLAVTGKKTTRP
Test: qHTS Assay for Compounds Blocking the Interaction Between CBF-beta and RUNX1 for the Treatment of Acute Myeloid Leukemia: Hit Validation with Orthogonal Assay
Settings: CBFbeta-RUNX1 binding orthogonal assay, biochemical; series mostly up to 41 µM
Text: NIH Chemical Genomics Center [NCGC]
NIH Molecular Libraries Probe Production centers Network [MLPCN]
Assay Submitter (PI): Paul Liu
Core Binding Factor (CBF) abnormalities are associated with 20-25% of all acute myeloid leukemias (AML), of which 5-10% are further sub classified as acute myelomonocytic leukemia with eosinophilia, also known as M4Eo in the FAB classification scheme. This subtype of leukemia is usually associated with chromosome 16 inversion (p13:q22). Chromosome 16 inversion results in formation of the fusion oncogene CBFB-MYH11, which encodes the fusion protein CBF-beta-SMMHC.
It has been hypothesized that the interference of CBF-beta and RUNX1 binding could have therapeutic implications for patients with CBF mediated leukemias. We developed a CBF-beta and RUNX1 binding assay in AlphaScreenTM format and optimized it for high throughput screening to search for inhibitors. The goal of this project is to screen MLPCN's compound collection (MLSMR) for identifying the inhibitors of the interaction between CBF-beta and RUNX1 proteins as research probes. If these probes work well in the animal models, the ultimate goal of this project is to development a new drug treatment for this disease.
This assay can not be used to assess how apparent inhibitors interfere with protein binding, and whether inhibitors specifically bind to either protein. Disruption of this protein-protein interaction, through any mechanism, is the intended target activity.
The present data set was run to confirm the activity of hits from the primary screen using an orthogonal assay technology for measuring protein-protein interaction disruption.
A TR-FRET (time resolved fluorescence resonance energy transfer) assay was performed using the same assay buffer, protein concentrations and incubation times as described previously in the AlphaScreen assay, except that terbium (Tb+) labeled anti-his-antibody and XL665 linked streptavidin were used to capture the binding signal. The Tb+ labeled anti-his-antibody captures His(6)-CBF and XL665 linked streptavidin binds to biotin-RUNX1. The binding of RUNX1 to CBFbrings Tb+ and XL665 to proximity resulting in a TR-FRET signal. Briefly, in a white 384-well plate, 10 µl/well of mixture of biotin-RUNX1 and His(6)-CBFwere incubated with 10 µl/well buffer (positive control) or 10 µl/well compounds (negative control) for 20 min followed by an addition of 10 µl/well of Tb+ labeled anti-his(6)-antibody and XL665 linked streptavidin. After 90 min of incubation in the dark, the assay plate was measured in the Envision plate reader using TR-FRET detection mode. For the 1536-well plate format, 3 µl/well mixture of biotin-RUNX1 and His(6)-CBF (30 nM per protein) was incubated with 23 nl/well compound (dissolved in 100% DMSO) or the equivalent DMSO concentration (positive control) for 30 min followed by the addition of 1 µl/well of 0.44 ng Tb+ labeled anti-his(6)-antibody and 5 nM streptavodin-XL665. After 90 min of incubation, the assay plate was measured in the Envision plate reader.
The TR-FRET assay for detecting interaction between HIV-I Tat and […] was similarly performed with the recombinant full-length HIV-I Tat CLADE B and HIV-I Tat Biotin conjugated proteins supplied by Diatheva (Fano, Italy). Briefly, the His-CBF and Biotin-RUNX1 complex at a working concentration of 83.3 nM per protein were pre-incubated in assay buffer for 10 minutes on ice. Then HIV-I Tat or unlabeled CBF were added to reach final concentrations (Supplementary Figure 4b) and incubated for 5 minutes. Finally anti-His antibody and streptavidin-XL665 at a final concentration of 2.2 ng and 5 nM, respectively, were added to the plate, which was incubated for 1 hr prior to reading on the PerkinElmer Envision plate reader.
Keywords: MLSMR, MLPCN, NIH Roadmap, qHTS, NCGC, Core binding factor, CBF, CBF-beta, Acute myeloid leukemia
Potency is read from the fitted curve at half-maximal effect.

| SMILES | Potency |
| --- | --- |
| CCC12CCCN3CCc4c(n(c5ccccc45)C(O)(C(=O)OC)C1)C32 (stereo unspecified) | inactive |
| O=C(NC(=S)NNC(=O)c1ccccc1O)c1ccco1 | 3160 nM (active) |
| O=C(/C=C/c1ccc(O)c(O)c1)c1ccccc1O | inactive |
| CCN(CC)c1ncc(C#N)c(N)n1 | inactive |
| CCN(CC)S(=O)(=O)c1ccc(/C=C/C(=O)Nc2ccc(N3CCOCC3)cc2)cc1 | inactive |
| O=C1OCC2OC(O)C(O)C(O)C2OC(=O)c2cc(O)c(O)c(O)c2-c2c(O)c(O)c3oc(=O)c4c(c(O)c(O)c5oc(=O)c2c3c54)-c2c1cc(O)c(O)c2O (stereo unspecified) | 398 nM (active) |
| CCCc1cc(=O)oc2c(CN(CC)CC)c(O)c(Cl)cc12 | inactive |
| CN(C)c1ccc(NC(=O)Nc2csc3ccccc23)cc1 | inactive |
| Cc1c2c(c(O)c3c(O)cccc13)C(=O)O[C@H]2C1C(N(C)C)C(O)=C(C(N)=O)C(=O)[C@H]1O (stereo partly specified) | 2240 nM (active) |
| Cc1cc(Cl)c2cc3ccccc3cc2n1 | inactive |
| O=C1COc2cccnc2N1 | inactive |
| COc1cc(C(=O)NC(=S)Nc2ccc3c(c2)OCO3)cc(OC)c1OC | inactive |
| COc1ccc(/C=C/C(=O)Oc2cc(O)cc(O)c2)cc1 | inactive |
| Cc1nn(C)c(Sc2ccccn2)c1[N+](=O)[O-] | inactive |
| Cc1ccc(OCC(=O)N(Cc2ccc(N(C)C)cc2)C2CCS(=O)(=O)C2)cc1C (stereo unspecified) | inactive |
| OCCNc1nc2ccccc2nc1NCCO | inactive |
| Cc1ccc(Cl)cc1NC(=S)N(CCN(C)C)C(C)c1ccccn1 (stereo unspecified) | 1220 nM (active) |
| CC(C)(C)c1ccc(C(=O)Cn2nc(C(=O)O)c3ccccc3c2=O)cc1 | inactive |
| COc1ccc(OS(=O)(=O)c2c(C)noc2C)cc1 | inactive |
| O=C(OCC1OC(OC(=O)c2cc(O)c(O)c(OC(=O)c3cc(O)c(O)c(O)c3)c2)[C@@H](OC(=O)c2cc(O)c(O)c(OC(=O)c3cc(O)c(O)c(O)c3)c2)C(OC(=O)c2cc(O)c(O)c(OC(=O)c3cc(O)c(O)c(O)c3)c2)C1OC(=O)c1cc(O)c(O)c(OC(=O)c2cc(O)c(O)c(O)c2)c1)c1cc(O)c(O)c(OC(=O)c2cc(O)c(O)c(O)c2)c1 (stereo partly specified) | 10000 nM (active) |
| O=C(O[C@@H]1OC2COC(=O)c3cc(O)c(O)c(O)c3-c3c(cc(O)c(O)c3O)C(=O)O[C@@H]([C@H]1O)[C@@H]2O)c1cc(O)c(O)c(O)c1 | 891 nM (active) |
| COc1c(/C=N/NC(=O)c2ccncc2)c(CCN(C)C(C)=O)cc2c1OCO2 | inactive |

| SMILES | Potency |
| --- | --- |
| CC1CCC2(CC1)NC(=S)N(C(C)(C)C)N2 (stereo unspecified) | inactive |
| COc1ccccc1C1CCN(C(=O)c2ccco2)CC1 | inactive |
| CCc1cccc(NC(=O)CCCCCC2NC(=O)NC2C)c1 (stereo unspecified) | 56.2 nM (active) |
| CSc1cccc(NC(=O)Nc2ccccc2C(N)=O)c1 | inactive |
| O=C(O)C[C@@H]1C(=O)O[C@@H]2C(COC(=O)c3cc(O)c(O)c(O)c3)O[C@@H](OC(=O)c3cc(O)c(O)c(O)c3)[C@@H](OC(=O)c3cc(O)c(O)c4c3[C@H]1[C@H](O)C(=O)O4)[C@H]2OC(=O)c1cc(O)c(O)c(O)c1 (stereo partly specified) | 89.1 nM (active) |
| Cc1[nH]c(=O)[nH]c1C(=O)CCCCC(=O)OCC(=O)Nc1ccccn1 | 44.7 nM (active) |
| Cc1nc(SCc2cccc(F)c2)c2oc3ccccc3c2n1 | inactive |
| CCOC(=O)c1cn2nc(Oc3ccc(C(=O)OC)cc3)ccc2n1 | inactive |
| COc1ccc(C(=O)NC(=S)Nc2ccc(CN3CCOCC3)cc2)cc1 | inactive |
| O=C1c2ccccc2C(=O)N1/N=C/c1ccc(O)c(O)c1O | 2820 nM (active) |
| COC(=O)/C(=C\Nc1ccc(Oc2ccc(F)cc2F)nc1)NC(=O)c1ccccc1 | inactive |
| COc1ccccc1C1CCN(C(=O)c2cccs2)CC1 | inactive |
| CCC(C)c1ccc(OCc2ccc(C(=O)OC)o2)cc1 (stereo unspecified) | inactive |
| CC(C)(C)OC(=O)N1CCCN(C(=O)Nc2cccc(Cl)c2)CC1 | inactive |
| N/C(CC1CC1(Cl)Cl)=N\OC(=O)c1ccccc1 (stereo unspecified) | inactive |
| c1ccc(C2=Nn3c(Cn4nnc5ccccc54)nnc3SC2)cc1 | inactive |
| COc1ccc(/C=N/NC(=O)c2ccc(Br)cc2)cc1CN1CCOCC1 | inactive |
| CCC(C)NC(=O)CC(C)C (stereo unspecified) | inactive |
| O=c1c(O)cccc2cc(O)c(O)c(O)c12 | 1260 nM (active) |
| Cc1cc(-c2ccccc2C(=O)Nc2ccccc2O)on1 | inactive |
| CC(C)(C)C(=O)Nc1ccccc1C(=O)NCc1cccnc1 | inactive |
| COc1ccccc1N1C(=O)[C@@H]2[C@H](C1=O)[C@H](C(=O)c1ccc(OC(C)=O)cc1)N1N=CC=C[C@@H]21 | inactive |

| SMILES | Potency |
| --- | --- |
| Oc1ccccc1/C=N/Nc1nn[nH]n1 | inactive |
| COc1cc(/C=N\NC(=O)CNC(=O)C(c2ccccc2)c2ccccc2)ccc1O | inactive |
| COCCn1c(-c2ccc(Br)cc2)nc2oc3cc(OC)ccc3c(=O)c2c1=O | inactive |
| COc1ccc2[nH]c(C(=O)N3CCCN(Cc4ccc(F)cc4)CC3)cc2c1 | inactive |
| CCCCc1c(C)nc(N2CCCC2)[nH]c1=O | inactive |
| COc1cscc1C(=O)O | inactive |
| O=C(O)CSCC(=O)N1CCCN(c2nc3ccc(Cl)cc3s2)CC1 | inactive |
| CCCSc1cc(Cl)nc(N)n1 | inactive |
| O=C(Nc1ccc2ccccc2c1)c1ccc(Cl)cc1Cl | inactive |
| CC(C)(C)OC(=O)N1CCCN(C(=O)Nc2ccc(C(F)(F)F)cc2)CC1 | inactive |
| Cc1nn(C)c(=O)c(N)c1-c1cc(-c2ccc(Cl)c(Cl)c2)n[nH]1 | inactive |
| Cc1n[nH]c(C)c1CCC(=O)N/N=C/c1cccs1 | inactive |
| COc1ccc(C2Sc3ccccc3N(CCN(C)C)C(=O)C2OC(C)=O)cc1 (stereo unspecified) | inactive |
| Cc1cc(NC(=O)CSc2nc3ccccc3[nH]2)n(-c2ccccc2)n1 | inactive |
| COc1ccccc1OCc1ccc(C(=O)NN)o1 | inactive |
| CC(C)(C)NC(=O)c1cccc2c1C(=O)c1ccccc1-2 | inactive |
| COc1ccc(NC(=O)Nc2nc3ccccc3s2)cc1 | inactive |
| CN(C(=O)C(Cl)Cl)C1CC2C=CC1C2 (stereo unspecified) | inactive |
| CCNC(=S)Nc1ccc(NC(=O)c2ccccc2O)cc1 | inactive |
| CN1C2CCC1CC(NC(=O)c1ccc(Cl)cc1)C2 (stereo unspecified) | inactive |
| C=CCNC(=S)NCC | inactive |
| C/C(=N\NC(=O)c1cc(-c2cccc([N+](=O)[O-])c2)n[nH]1)c1ccc(F)cc1 | inactive |
